Results on nine compounds are retold here after PubChem BioAssay (Tox21).

Results filed as inconclusive are left out. Active and inactive are the calls of the source. Unless noted, the call rests on the fitted dose curve; in most records, active means well fitted curve in the direction sought with a large enough effect in the repeat runs; inconclusive means weak or mixed curves; inactive means no such curve, though single readings can be large; an effect the other way counts as inactive or inconclusive.

Experiment [1] is described as follows: qHTS assay to identify aromatase inhibitors - cell viability counter screen (AID 743084).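 Further: cells stimulated with testosterone during compound exposure; nearly all actives have a fitted effect of over 55% in size.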 For orientation: Quantitative high-throughput screening tests each substance at several concentrations.
In experiment [2] the target is Aryl hydrocarbon receptor (Homo sapiens) (UniProt P35869). The experiment can be described thus: qHTS assay to identify small molecule that activate the aryl hydrocarbon receptor (AhR) signaling pathway (AID 743085). Further: nearly all actives have a fitted effect of over 15% in size. Further: potency means the concentration at half of the fitted maximal effect.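 On activation: HG2L7.5c1 human HepG2 liver cells with stably integrated DRE-driven firefly reporter; series mostly up to about 70 µM.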 Put shortly:
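AhR agonist activity is inferred from enhanced light output of a DRE-controlled firefly luciferase reporter in HepG2 cells, measured with ONE-Glo following 24 h treatment at 37C.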

For experiment [3], the target named is Peroxisome proliferator-activated receptor gamma (Homo sapiens) (UniProt P37231). The experiment can be described thus: qHTS assay to identify small molecule agonists of the peroxisome proliferator-activated receptor gamma (PPARg) signaling pathway (AID 743094; active means well fitted activation curve with a large enough effect in the signal ratio in the repeat runs, not every such curve was filed as active; the % refers to the signal ratio). The method, boiled down: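 Cell-based bla reporter, HEK293H background, PPARg-driven UAS. Pre-incubation 5 h, 37C, 5% CO2. Compound 17 h, 37C. Substrate 1 h RT; fluorescence.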
Peroxisome proliferator-activated receptor gamma (Homo sapiens), sequence (P37231 whole entry, looked up): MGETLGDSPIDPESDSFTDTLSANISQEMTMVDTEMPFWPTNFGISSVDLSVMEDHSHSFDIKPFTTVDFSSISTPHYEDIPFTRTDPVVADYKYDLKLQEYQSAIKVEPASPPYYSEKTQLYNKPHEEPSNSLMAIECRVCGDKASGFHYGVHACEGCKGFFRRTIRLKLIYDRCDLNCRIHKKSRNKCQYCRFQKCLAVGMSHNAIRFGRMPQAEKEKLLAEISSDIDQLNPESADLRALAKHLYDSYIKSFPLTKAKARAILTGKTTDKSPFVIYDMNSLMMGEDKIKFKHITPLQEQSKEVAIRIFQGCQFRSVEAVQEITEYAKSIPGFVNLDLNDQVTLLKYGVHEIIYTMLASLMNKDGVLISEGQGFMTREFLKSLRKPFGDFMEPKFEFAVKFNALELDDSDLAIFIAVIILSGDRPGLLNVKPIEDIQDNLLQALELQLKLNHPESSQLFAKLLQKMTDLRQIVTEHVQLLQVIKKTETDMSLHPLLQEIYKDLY

Experiment [4] is described as follows: qHTS assay for small molecule agonists of the antioxidant response element (ARE) signaling pathway (AID 743202; active means well fitted activation curve with a large enough effect in the signal ratio in the repeat runs, not every such curve was filed as active; the % refers to the signal ratio). Put shortly:
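HepG2 ARE-bla cells; 16 h treatment at 37 C; FRET-based beta-lactamase fluorescence read after 2 h substrate incubation at room temperature.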

Experiment [5] in a line: qHTS assay for small molecule agonists of the antioxidant response element (ARE) signaling pathway - cell viability counter screen (AID 743203; calls by dose curve; further: nearly all actives have a fitted effect of over 55% in size). Put shortly: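 Measured in the same wells as the beta-lactamase ARE reporter, this read-out is CellTiter-Glo luminescence from HepG2 ARE-bla cells given compounds for 16 hrs.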
The nature of experiment [6]: qHTS assay for small molecule activators of the heat shock response signaling pathway - cell viability counter screen (AID 743209). Further: nearly all actives have a fitted effect of over 50% in size. Put shortly: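 Same-well multiplex: after 2.5 h room-temperature incubation with LiveBLAzer B/G substrate and fluorescence reading, CellTiter-Glo reagent was added to HSE-bla HeLa cells that had received compound for 5 h at 37 C; luminescence read after 30 min.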

A short description of experiment [7]: qHTS assay for small molecule activators of the heat shock response signaling pathway (AID 743210; active means well fitted activation curve with a large enough effect in the signal ratio in the repeat runs, with a control signal flat, not every such curve was filed as active; the % refers to the signal ratio;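 further: HeLa cells with beta-lactamase reporter driven by heat shock elements; series mostly up to about 63 µM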). The method, boiled down: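 Following overnight attachment, HSE-bla HeLa cells received test compounds for 5 h at 37 C; beta-lactamase activity was then detected via FRET substrate fluorescence.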
Experiment [8] can be described thus: qHTS assay to identify small molecule agonists of the peroxisome proliferator-activated receptor delta (PPARd) signaling pathway - cell viability counter screen (AID 743211). Further: nearly all actives have a fitted effect of over 55% in size. The method, boiled down:
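qHTS cell viability: PPARd-bla HEK293H; 17 h cpd, 37C; CellTiter-Glo, luminescence at 30 min RT.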

Experiment [9] has as its target Peroxisome proliferator-activated receptor delta (Homo sapiens) (UniProt Q03181). Kind of experiment: qHTS assay to identify small molecule agonists of the peroxisome proliferator-activated receptor delta (PPARd) signaling pathway (AID 743212; calls by dose curve). Put shortly: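 Tox21 library screened in GeneBLAzer PPARd UAS-bla HEK293H cells. After compound treatment at 37 C, a FRET-based beta-lactamase substrate was applied for 2 h and fluorescence recorded.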

A short description of experiment [10]: qHTS assay to identify small molecule antagonists of the peroxisome proliferator-activated receptor delta (PPARd) signaling pathway - cell viability counter screen (AID 743213). Further: nearly all actives have a fitted effect of over 50% in size. Put shortly: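 Viability counter-screen, qHTS format: PPARd-bla HEK293H, L165041 300 nM final, 17 h compound exposure at 37 C, CellTiter-Glo luminescence after 30 min RT.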
Experiment [11] can be described thus: qHTS assay to identify small molecule agonists of the farnesoid-X-receptor (FXR) signaling pathway - cell viability counter screen (AID 743218). Further: nearly all actives have a fitted effect of over 45% in size. The method, boiled down: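 Readout: CellTiter-Glo luminescence, 30 min RT, multiplexed after the FXR-bla FRET reading. HEK 293T FXR-UAS-bla cells received compound 5 h post-plating and were incubated 16 h at 37 C.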

Experiment [12] in a line: qHTS assay to identify small molecule antagonists of the farnesoid-X-receptor (FXR) signaling pathway - cell viability counter screen (AID 743221; active means well fitted cell-killing curve with a large enough effect in the repeat runs, not every such curve was filed as active; further: nearly all actives have a fitted effect of over 50% in size). The method, boiled down:
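After a 5 h settling period, FXR-bla HEK 293T cells receive compound and chenodeoxycholic acid (50 uM final) and incubate 16 h at 37 C; CellTiter-Glo luminescence, read after 30 min at room temperature, reports cell viability.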

For experiment [13], the target named is Vitamin D3 receptor (Homo sapiens) (UniProt P11473). The experiment can be described thus: qHTS assay to identify small molecule agonists of the vitamin D receptor (VDR) signaling pathway (AID 743222; calls by dose curve). The method, boiled down:
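Following 4 h attachment at 37C, VDR-bla cells (2,000 per well) received DMSO-dissolved compounds or controls. After 16 h incubation, LiveBLAzer B/G FRET substrate was added and fluorescence read 2 h later at room temperature.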

Experiment [14] has the same target. The experiment can be described thus: qHTS assay to identify small molecule antagonists of the vitamin D receptor (VDR) signaling pathway (AID 743223; active means well fitted inhibition curve with a large enough effect in the signal ratio in the repeat runs, not every such curve was filed as active; the % refers to the signal ratio). The method, boiled down: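 Reporter line VDR-bla; stimulus 1alpha,25-(OH)2 vitamin D3, 3 nM final; compound co-addition, 16 h 37C/5% CO2; LiveBLAzer B/G substrate 2 h RT; fluorescence intensity.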
Experiment [15] in a line: qHTS assay to identify small molecule that activate the aryl hydrocarbon receptor (AhR) signaling pathway - cell viability counter screen (AID 743086).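 Further: HepG2 liver cells carrying the AhR DRE luciferase reporter; series mostly up to about 70 µM; nearly all actives have a fitted effect of over 45% in size.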 The method, boiled down:
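HepG2-AhR-luc (HG2L7.5c1) cells, 4000/well, treated 24 h at 37 C with compound; viability measured as CellTiter-Fluor fluorescence after 30 min in the same wells as the luciferase read.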

For experiment [16], the target named is Peroxisome proliferator-activated receptor gamma (Homo sapiens) (UniProt P37231). The experiment can be described thus: qHTS assay to identify small molecule antagonists of the peroxisome proliferator-activated receptor gamma (PPARg) signaling pathway (AID 743191; calls by dose curve; further: series mostly up to about 63 µM; nearly all actives have a fitted effect of over 30% in size). The method, boiled down:
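GeneBLAzer PPARg UAS-bla HEK293H cells, 5 h post-plating, exposed to compounds 17 h at 37C. LiveBLAzer B/G FRET substrate added for 1 h at room temperature; beta-lactamase reporter read by fluorescence intensity.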

Experiment [17] in a line: qHTS assay to identify small molecule antagonists of the peroxisome proliferator-activated receptor gamma (PPARg) signaling pathway - cell viability counter screen (AID 743194). Further: nearly all actives have a fitted effect of over 55% in size. The method, boiled down: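 Cytotoxicity counter screen in PPARg-bla HEK293H cells, same wells as reporter assay. Compounds plus 50 nM rosiglitazone (final) for 17 h at 37 C, then viability read by CellTiter-Glo luminescence.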

Experiment [18] concerns the target Peroxisome proliferator-activated receptor delta (Homo sapiens) (UniProt Q03181). Kind of experiment: qHTS assay to identify small molecule antagonists of the peroxisome proliferator-activated receptor delta (PPARd) signaling pathway (AID 743215; active means well fitted inhibition curve with a large enough effect in the signal ratio in the repeat runs, not every such curve was filed as active; the % refers to the signal ratio;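 further: cells stimulated with agonist L165041 at 300 nM final during compound exposure; series mostly up to about 62 µM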). Put shortly: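 Fluorescence from cleaved LiveBLAzer B/G FRET substrate (2 h, room temperature) reports PPARd-driven beta-lactamase in HEK293H UAS-bla cells. Cells had been treated 17 h at 37 C with compound plus 300 nM final L165041.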

Experiment [19] addresses Bile acid receptor (Homo sapiens) (UniProt Q96RI1). Kind of experiment: qHTS assay to identify small molecule antagonists of the farnesoid-X-receptor (FXR) signaling pathway (AID 743217; active means well fitted inhibition curve with a large enough effect in the signal ratio in the repeat runs, not every such curve was filed as active; the % refers to the signal ratio). Put shortly:
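FRET fluorescence after 2 h room-temperature LiveBLAzer loading gives the readout. Prior step: FXR-bla HEK 293T cells, seeded and incubated 5 h, received test compounds plus 50 uM final CDCA for 16 h at 37 °C.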

Experiment [20] has the same target. Kind of experiment: qHTS assay to identify small molecule agonists of the farnesoid-X-receptor (FXR) signaling pathway (AID 743220; active means well fitted activation curve with a large enough effect in the signal ratio in the repeat runs, not every such curve was filed as active; the % refers to the signal ratio). The method, boiled down: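 FXR-UAS-bla HEK 293T cells carrying a UAS-driven beta-lactamase reporter were plated for 5 h at 37C/5% CO2, then exposed to DMSO-dissolved Tox21 10K compounds for 16 h at 37C. A LiveBLAzer B/G FRET substrate was loaded for 2 h at room temperature before fluorescence reading.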

Vitamin D3 receptor (Homo sapiens), sequence (P11473 whole entry, looked up): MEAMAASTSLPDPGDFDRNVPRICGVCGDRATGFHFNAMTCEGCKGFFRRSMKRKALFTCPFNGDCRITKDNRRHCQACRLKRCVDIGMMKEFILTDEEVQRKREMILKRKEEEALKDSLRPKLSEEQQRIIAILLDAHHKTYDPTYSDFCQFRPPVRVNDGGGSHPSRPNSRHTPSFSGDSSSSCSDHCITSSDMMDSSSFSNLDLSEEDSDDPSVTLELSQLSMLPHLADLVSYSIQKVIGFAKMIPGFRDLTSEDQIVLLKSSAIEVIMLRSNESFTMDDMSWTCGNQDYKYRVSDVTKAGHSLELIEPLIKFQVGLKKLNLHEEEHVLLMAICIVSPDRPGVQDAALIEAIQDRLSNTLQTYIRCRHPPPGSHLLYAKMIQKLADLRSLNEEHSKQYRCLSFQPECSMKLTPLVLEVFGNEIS
Peroxisome proliferator-activated receptor delta (Homo sapiens), sequence (Q03181 whole entry, looked up): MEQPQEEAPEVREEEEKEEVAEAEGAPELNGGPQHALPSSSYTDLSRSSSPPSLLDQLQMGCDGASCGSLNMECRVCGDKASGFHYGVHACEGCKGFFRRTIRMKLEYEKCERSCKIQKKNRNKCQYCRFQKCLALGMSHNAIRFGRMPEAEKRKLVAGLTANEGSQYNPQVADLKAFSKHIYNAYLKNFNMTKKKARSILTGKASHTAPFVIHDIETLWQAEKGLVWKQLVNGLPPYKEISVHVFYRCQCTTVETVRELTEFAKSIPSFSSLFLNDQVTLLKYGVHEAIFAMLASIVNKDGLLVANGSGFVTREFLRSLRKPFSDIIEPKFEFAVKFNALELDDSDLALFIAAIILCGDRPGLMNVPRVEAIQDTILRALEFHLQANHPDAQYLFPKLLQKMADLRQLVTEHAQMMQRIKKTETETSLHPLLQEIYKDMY
Bile acid receptor (Homo sapiens), sequence (Q96RI1 whole entry, looked up): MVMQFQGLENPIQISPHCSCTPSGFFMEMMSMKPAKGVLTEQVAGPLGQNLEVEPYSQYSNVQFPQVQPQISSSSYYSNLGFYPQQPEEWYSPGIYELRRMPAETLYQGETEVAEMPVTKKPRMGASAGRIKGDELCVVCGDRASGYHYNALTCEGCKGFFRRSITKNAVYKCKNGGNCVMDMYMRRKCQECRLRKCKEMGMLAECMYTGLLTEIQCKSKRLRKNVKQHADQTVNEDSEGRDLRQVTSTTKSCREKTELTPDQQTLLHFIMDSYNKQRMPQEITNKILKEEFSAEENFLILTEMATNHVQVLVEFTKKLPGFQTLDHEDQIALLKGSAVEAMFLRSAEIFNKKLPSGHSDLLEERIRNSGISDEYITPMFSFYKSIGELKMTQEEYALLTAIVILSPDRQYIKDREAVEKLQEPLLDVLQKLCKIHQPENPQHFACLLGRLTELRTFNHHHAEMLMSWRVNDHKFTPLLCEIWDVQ
Aryl hydrocarbon receptor (Homo sapiens), sequence (P35869 whole entry, looked up): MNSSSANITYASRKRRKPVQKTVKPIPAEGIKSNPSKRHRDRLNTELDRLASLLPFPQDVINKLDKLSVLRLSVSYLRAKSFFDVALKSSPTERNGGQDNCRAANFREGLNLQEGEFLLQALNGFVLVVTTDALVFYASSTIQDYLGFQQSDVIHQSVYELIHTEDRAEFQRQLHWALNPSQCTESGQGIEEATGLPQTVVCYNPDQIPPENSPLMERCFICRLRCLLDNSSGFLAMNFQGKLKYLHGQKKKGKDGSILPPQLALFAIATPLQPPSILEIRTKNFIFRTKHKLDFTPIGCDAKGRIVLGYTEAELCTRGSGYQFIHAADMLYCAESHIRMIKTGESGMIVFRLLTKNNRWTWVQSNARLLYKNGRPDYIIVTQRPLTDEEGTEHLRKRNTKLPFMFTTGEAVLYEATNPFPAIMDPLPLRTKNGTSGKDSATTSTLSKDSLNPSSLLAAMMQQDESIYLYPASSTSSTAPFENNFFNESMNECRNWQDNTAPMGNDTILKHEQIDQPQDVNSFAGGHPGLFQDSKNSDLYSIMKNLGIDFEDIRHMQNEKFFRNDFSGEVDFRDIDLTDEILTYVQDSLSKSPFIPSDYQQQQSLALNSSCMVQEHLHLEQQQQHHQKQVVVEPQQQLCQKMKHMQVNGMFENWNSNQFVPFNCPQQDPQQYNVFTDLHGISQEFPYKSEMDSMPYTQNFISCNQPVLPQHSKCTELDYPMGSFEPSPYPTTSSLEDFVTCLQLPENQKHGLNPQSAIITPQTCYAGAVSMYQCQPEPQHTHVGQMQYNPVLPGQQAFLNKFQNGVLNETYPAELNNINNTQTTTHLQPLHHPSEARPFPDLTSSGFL

For the compound `CCOC(=O)c1cnc2c(cnn2CC)c1NN=C(C)C`, the Potency entry in [1], in experiment [3] and in experiment [4] was “inactive” each time. The Potency in experiment [2] is 29.8 µM (active). For the same compound, the result in [5], in experiment [6], in experiment [7], in [8], in [9] and in [10] was inactive. The compound was called inactive in experiment [11], in experiment [12], in experiment [13] and in experiment [14].

For the compound `Nc1ccncc1N`, the Potency entry in [1], in experiment [15], in experiment [3], in [16] and in experiment [4] was “inactive” in each case. Also, the compound was called inactive in [17], in experiment [5], in experiment [6], in experiment [7], in [8] and in [18]. For the same compound, the call in experiment [19], in experiment [11], in experiment [20], in [12], in experiment [13] and in experiment [14] was inactive.

As to `C[C@H]1C[C@H]2[C@@H]3CCC4=CC(=O)C=C[C@]4(C)[C@H]3C(=O)C[C@]2(C)[C@@]1(O)C(=O)CO`, the Potency result in [1], in experiment [15], in [3], in [16] and in experiment [4] was “inactive” each time. Moreover, the outcome in [17], in [5], in experiment [6], in experiment [7], in experiment [8] and in [11] was inactive. In addition, the call in [12], in experiment [13] and in experiment [14] was inactive.

On to `O=CN(CCO)CCO`, for which the Potency entry in experiment [1], in experiment [15], in experiment [3] and in experiment [16] was “inactive” in each case. In addition, the compound was called inactive in experiment [17], in experiment [5], in experiment [6], in experiment [8], in experiment [9] and in [18]. Further, the call in [11], in [12], in [13] and in experiment [14] was inactive.

On to `CC[N+](CC)(CC(=O)Nc1c(C)cccc1C)Cc1ccccc1` (tested in a mixture with another compound), for which the Potency entry in experiment [1], in [15], in experiment [3], in experiment [16] and in [4] was “inactive” throughout. Besides, the result in experiment [17], in experiment [5], in experiment [6], in experiment [8], in experiment [10] and in [11] was inactive. For the same compound, in experiment [12], the outcome was inactive.

As for `O=C(O)CCSCCC(=O)O`, the Potency entry in experiment [1], in experiment [15], in experiment [3], in [16] and in [4] was “inactive” throughout. For the same compound, the outcome in [17], in experiment [5], in experiment [6], in [7], in experiment [8] and in experiment [10] was inactive. The result in [18], in experiment [11] and in [12] was inactive.

On to `CNC(=O)Nc1ccc(Cl)c(Cl)c1`, for which the Potency result in experiment [1], in experiment [15], in [3] and in experiment [4] was “inactive” in each case. For the same compound, the compound was called inactive in [17], in [5], in experiment [6], in [7], in [8] and in experiment [10]. In addition, the result in [19], in [11], in [20] and in [12] was inactive.

Consider `CC(C)NNC(=O)c1ccncc1`, for which the Potency result in experiment [1], in experiment [15], in [3] and in experiment [16] was “inactive” in each case. For the same compound, the outcome in experiment [17], in experiment [5], in [6], in experiment [7], in experiment [8] and in [9] was inactive. Besides, the call in experiment [18], in [11], in [12], in experiment [13] and in [14] was inactive.

Consider `OCCCCCO`, for which the Potency entry in experiment [1], in experiment [2], in experiment [3] and in experiment [4] was “inactive” each time. Also, the compound was classed as inactive in experiment [5], in experiment [6], in [9], in experiment [10], in experiment [18] and in experiment [11]. The compound was called inactive in experiment [12].
